# Measured values taken from PubChem BioAssay.
# The source made the active and inactive calls. Unless noted, how the calls were made is not given here.
# Assays:
# [1] = tested on: Wnt5a (protein binding on small-molecule microarray); test: Wnt5a binders on small-molecule microarray, primary screen, biophysical, 635/667 nm fluorescence (AID 1142); conditions: 635 nm fluorescence, higher = more signal;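 further: fluorescence read at 667 nm with signal to noise per printed feature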
# [2] = cell viability in Huh7 cells, primary screen, cytotoxicity control for HCV replication inhibitor project, CellTiter-Glo luminescence, basal, 48 h (AID 1143); conditions: Huh7 HCV replicon, higher = more signal, called active from +8 up or from −8 down;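 further: Huh7 hepatoma cells carrying a hepatitis C replication reporter with no stimulus; test concentration not given here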
# [3] = P. aeruginosa biofilm formation inhibitors, primary screen, PAO1 strain, BacTiter-Glo luminescence, LB-PBS (AID 1144); conditions: 12 h, higher = more signal
# [4] = CREB reporter modulators without forskolin, primary screen, cell-based, PC12, CRE-LacZ reporter, unstimulated (AID 1145); conditions: no forskolin, luminescence, 4.5 h, higher = more signal, called active from +8 up or from −8 down
# [5] = CREB reporter modulators under forskolin, primary screen, cell-based, PC12, CRE-LacZ reporter, forskolin-stimulated (AID 1146); conditions: luminescence, 4.5 h, higher = more signal, called active from +8 up or from −8 down;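 further: PC12 cells with 6xCRE LacZ reporter stimulated by forskolin 10 µM; beta-galactosidase reporter signal reflecting CREB driven transcription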
# [6] = target: Streptavidin (Streptomyces avidinii) (UniProt P22629); test: streptavidin binders on small-molecule microarray, primary screen, artefact control for SMM compound annotation, biophysical, 635/667 nm fluorescence (AID 1147); conditions: streptavidin binding, higher = more signal;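 further: signal reflects streptavidin binding to arrayed compounds as a control protein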
# [7] = small-molecule binders of probe aInhba, primary screen, biochemical, small-molecule microarray, 635/667 nm fluorescence (AID 1148); conditions: higher = more signal;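 further: score merges 667nm spot fluorescence with signal-to-noise for antibody binding to printed compounds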
# Torsin-1A (Homo sapiens) [8] = target: Torsin-1A (Homo sapiens) (UniProt O14656); test: torsin A binders from cell lysate, primary screen, small-molecule microarray, wild-type, 635/667 nm (AID 1149); conditions: COS7 hTOR1A-WT lysate, 635 nm fluorescence, higher = more signal
# Torsin-1A (Homo sapiens) [9] = target: Torsin-1A (Homo sapiens) (UniProt O14656); test: small-molecule binders of mutant TOR1A in lysate, primary screen, cell lysate, small-molecule microarray, COS7 lysate, 635/667 nm fluorescence (AID 1150); conditions: COS7 hTOR1A mutant lysate, 635 nm fluorescence, higher = more signal;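 further: score pools 667 nm emission and signal to noise measuring lysate protein binding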
# [10] = tested on: Sonic hedgehog protein (Shh); test: small-molecule binders of Shh protein, primary screen, biochemical, small-molecule microarray, 635/667 nm fluorescence (AID 1151); conditions: small-molecule microarray binding, 635 nm fluorescence; higher = more signal;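 further: Shh protein binding to compounds spotted on small-molecule microarray slides; score combines spot fluorescence intensity with signal-to-noise across triplicate slides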
# Torsin-1A (Homo sapiens), sequence (O14656 whole entry, looked up): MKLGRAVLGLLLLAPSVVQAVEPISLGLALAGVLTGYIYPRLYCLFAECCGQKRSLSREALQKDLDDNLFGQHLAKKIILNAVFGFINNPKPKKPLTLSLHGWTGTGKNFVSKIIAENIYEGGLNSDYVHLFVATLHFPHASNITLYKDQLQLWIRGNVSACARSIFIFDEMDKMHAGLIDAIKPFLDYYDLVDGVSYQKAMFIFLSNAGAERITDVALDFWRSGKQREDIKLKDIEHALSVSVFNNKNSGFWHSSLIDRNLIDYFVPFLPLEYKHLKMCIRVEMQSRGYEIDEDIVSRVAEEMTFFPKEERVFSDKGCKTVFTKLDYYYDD
# Streptavidin (Streptomyces avidinii), sequence (P22629 whole entry, looked up): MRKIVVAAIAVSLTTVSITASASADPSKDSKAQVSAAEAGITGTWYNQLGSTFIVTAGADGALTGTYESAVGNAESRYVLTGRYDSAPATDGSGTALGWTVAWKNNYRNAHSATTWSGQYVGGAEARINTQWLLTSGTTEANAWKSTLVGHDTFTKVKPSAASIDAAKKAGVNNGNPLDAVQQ
Compound,composite z-score [1],z-score [2],z-score [3],z-score [4],z-score [5],composite z-score [6],composite z-score [7],composite z-score (Torsin-1A (Homo sapiens) [8]),composite z-score (Torsin-1A (Homo sapiens) [9]),composite z-score [10]
O=C1[C@H]2[C@H]3[C@H](O)[C@H](O)CC(=NOCc4ccccc4)[C@@H]3CC[C@H]2C(=O)N1Cc1ccc2c(c1)OCO2,0.0098,0.445 (inactive),-0.312 (inactive),0.0664 (inactive),-0.174 (inactive),0.193,-0.101,0.537,-0.0537,0.643
CCOC(=O)[C@H](Cc1ccccc1)NC(=O)CCC1CC(OC(=O)NCc2cccc3ccccc23)CC2(CCCC(COC(=O)NCc3cccc(C(F)(F)F)c3)O2)O1 (stereo not given in full),-0.0693,-0.816 (inactive),-0.641 (inactive),4.81 (inactive),-0.0734 (inactive),0.339,-0.0375,-0.347,-0.385,0.0624
CC(CCN1CCCc2nc(C)c(C)cc21)=NO[C@@H](C)c1cc(-c2c(C)cc(C)cc2C)no1,0.0353,-0.636 (inactive),-0.501 (inactive),-0.0591 (inactive),-0.559 (inactive),0.327,0.111,0.464,-0.184,0.54
CCCNC(=O)OC[C@H]1O[C@H](CCON=Cc2ccc(C(=O)N3[C@H](c4ccc(C)cc4)[C@@H](C)CC[C@H]3C(=O)OC)cc2)C=C[C@@H]1Oc1ccc(OC)cc1,0.157,-1.73 (inactive),0.0699 (inactive),2.55 (inactive),1.16 (inactive),0.0335,-0.105,0.436,0.853,0.396
